PubChem BioAssay
Activity calls are given as the source filed them.

Assays:
[1] = small molecules captured by biotinylated probe aFSTL3 – biochemical, small-molecule microarray, fluorescence 635/667, stem cell growth factor project, primary screen (AID 1064); settings: higher = more signal;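 further: measures binding of the biotinylated anti-FSTL3 antibody to printed compounds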
[2] = binders from COS7 lysate, DM2A8 probe, primary screen, torsin A project, cell lysate, small-molecule microarray, fluorescence 635/667 (AID 1065); settings: higher = more signal, COS7 lysate expressing mutant human TOR1A
[3] = small molecules captured by biotinylated probe aFGF2 – biochemical, small-molecule microarray, fluorescence 635/667, stem cell growth factor project, primary screen (AID 1067); settings: higher = more signal;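 further: measures binding of biotinylated aFGF2 protein to printed compounds on slides; z-score merges feature fluorescence and signal-to-noise across triplicate slides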
[4] = small molecules captured by biotinylated probe aFGF10 – biochemical, small-molecule microarray, fluorescence 635/667, stem cell growth factor project, primary screen (AID 1071); settings: higher = more signal;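 further: score merges 667 nm spot intensity and signal to noise from triplicate slides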
[5] = molecular target: Neurogenic locus notch homolog protein 2 (Homo sapiens) (UniProt Q04721); assay: small molecules binding Notch2 protein – biochemical, small-molecule microarray, 635 nm fluorescence, stem cell growth factors, primary screen (AID 1073); settings: higher = more signal
Chain of Neurogenic locus notch homolog protein 2 (Homo sapiens) (Q04721 whole entry, looked up, canonical isoform): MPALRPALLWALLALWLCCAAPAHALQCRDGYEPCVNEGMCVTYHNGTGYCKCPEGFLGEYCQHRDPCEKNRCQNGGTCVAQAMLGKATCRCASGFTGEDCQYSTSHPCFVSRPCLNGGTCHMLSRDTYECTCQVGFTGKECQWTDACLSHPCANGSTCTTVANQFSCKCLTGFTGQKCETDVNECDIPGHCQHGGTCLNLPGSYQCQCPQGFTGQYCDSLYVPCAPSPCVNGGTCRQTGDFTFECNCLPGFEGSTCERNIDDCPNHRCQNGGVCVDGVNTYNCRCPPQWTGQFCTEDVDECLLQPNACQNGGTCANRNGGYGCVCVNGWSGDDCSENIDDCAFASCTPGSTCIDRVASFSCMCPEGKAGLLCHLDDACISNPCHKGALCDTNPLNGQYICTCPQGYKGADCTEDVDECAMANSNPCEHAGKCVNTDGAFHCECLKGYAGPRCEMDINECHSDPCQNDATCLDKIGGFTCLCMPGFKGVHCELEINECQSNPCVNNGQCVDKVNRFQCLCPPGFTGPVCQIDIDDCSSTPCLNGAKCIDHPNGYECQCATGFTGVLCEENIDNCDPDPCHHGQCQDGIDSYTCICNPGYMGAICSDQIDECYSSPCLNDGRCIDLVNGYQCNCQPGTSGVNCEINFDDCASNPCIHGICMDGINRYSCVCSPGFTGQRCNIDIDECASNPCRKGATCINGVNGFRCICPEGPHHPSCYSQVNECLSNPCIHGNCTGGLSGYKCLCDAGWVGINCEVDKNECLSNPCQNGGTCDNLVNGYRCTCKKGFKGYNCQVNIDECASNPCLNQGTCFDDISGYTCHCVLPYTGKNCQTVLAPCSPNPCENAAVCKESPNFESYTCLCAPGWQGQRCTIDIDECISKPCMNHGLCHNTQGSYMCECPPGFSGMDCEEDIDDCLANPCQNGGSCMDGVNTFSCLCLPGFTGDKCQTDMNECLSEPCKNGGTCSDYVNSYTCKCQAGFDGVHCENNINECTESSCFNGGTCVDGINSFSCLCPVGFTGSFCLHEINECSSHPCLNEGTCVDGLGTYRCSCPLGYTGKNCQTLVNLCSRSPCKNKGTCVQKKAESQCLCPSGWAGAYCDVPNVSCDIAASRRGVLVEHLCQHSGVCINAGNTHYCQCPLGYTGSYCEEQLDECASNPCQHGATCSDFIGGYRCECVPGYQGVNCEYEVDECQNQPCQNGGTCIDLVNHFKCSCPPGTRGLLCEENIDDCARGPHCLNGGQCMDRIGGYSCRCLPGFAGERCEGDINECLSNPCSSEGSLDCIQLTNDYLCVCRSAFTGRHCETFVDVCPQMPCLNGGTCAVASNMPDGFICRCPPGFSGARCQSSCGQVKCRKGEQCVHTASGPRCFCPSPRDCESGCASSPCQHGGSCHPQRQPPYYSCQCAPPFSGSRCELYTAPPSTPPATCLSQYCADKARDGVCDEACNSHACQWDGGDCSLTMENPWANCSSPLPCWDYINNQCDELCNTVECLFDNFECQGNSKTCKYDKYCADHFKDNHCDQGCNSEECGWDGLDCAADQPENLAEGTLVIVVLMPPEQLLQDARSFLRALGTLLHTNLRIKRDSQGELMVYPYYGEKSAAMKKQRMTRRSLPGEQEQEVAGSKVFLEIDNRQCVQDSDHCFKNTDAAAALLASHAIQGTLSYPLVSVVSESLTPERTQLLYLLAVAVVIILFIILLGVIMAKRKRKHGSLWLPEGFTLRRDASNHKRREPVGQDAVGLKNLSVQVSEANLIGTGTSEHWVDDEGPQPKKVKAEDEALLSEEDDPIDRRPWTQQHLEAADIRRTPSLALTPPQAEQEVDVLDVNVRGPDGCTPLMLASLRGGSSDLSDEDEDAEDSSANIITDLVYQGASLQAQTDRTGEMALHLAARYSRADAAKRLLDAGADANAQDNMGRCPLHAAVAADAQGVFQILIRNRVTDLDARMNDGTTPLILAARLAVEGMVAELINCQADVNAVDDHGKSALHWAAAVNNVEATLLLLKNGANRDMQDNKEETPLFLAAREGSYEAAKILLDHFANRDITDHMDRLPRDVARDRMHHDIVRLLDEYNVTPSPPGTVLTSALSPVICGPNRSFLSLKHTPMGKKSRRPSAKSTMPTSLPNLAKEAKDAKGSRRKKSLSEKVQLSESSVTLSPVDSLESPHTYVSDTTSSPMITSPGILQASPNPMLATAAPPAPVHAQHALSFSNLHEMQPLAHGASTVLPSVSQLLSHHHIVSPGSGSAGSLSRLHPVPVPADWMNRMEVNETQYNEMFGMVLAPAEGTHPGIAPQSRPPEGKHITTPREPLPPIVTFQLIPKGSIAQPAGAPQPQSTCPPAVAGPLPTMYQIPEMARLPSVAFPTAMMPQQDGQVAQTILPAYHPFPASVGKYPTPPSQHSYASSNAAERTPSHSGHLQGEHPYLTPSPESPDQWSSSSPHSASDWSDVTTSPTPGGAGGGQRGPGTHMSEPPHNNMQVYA

[6] = molecular target: Pro-neuregulin-1, membrane-bound isoform (Homo sapiens) (UniProt Q02297); assay: small molecules binding neuregulin-1 protein – biochemical, small-molecule microarray, fluorescence 635/667, psychiatric disease protein project, primary screen (AID 1075); settings: NRG1 binding, 635 nm fluorescence, higher = more signal;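 further: score combines 667 nm spot fluorescence with signal to noise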
Chain of Pro-neuregulin-1, membrane-bound isoform (Homo sapiens) (Q02297 whole entry, looked up, the tested form may be a part, canonical isoform): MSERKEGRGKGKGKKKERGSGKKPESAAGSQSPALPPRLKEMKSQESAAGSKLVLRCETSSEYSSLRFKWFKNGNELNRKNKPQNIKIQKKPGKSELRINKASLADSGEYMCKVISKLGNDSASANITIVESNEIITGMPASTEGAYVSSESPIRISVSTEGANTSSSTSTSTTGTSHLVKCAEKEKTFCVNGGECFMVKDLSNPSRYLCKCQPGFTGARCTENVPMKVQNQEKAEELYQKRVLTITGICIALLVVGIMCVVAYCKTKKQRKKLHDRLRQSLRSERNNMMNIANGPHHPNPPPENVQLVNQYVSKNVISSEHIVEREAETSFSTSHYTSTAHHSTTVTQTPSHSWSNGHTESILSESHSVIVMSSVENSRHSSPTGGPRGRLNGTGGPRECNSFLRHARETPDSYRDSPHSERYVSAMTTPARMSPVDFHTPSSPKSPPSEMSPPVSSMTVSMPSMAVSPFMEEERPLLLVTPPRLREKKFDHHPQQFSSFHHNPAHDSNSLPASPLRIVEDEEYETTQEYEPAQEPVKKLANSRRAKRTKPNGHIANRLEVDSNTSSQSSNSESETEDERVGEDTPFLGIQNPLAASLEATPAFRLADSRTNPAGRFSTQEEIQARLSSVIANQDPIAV

[7] = test system: Neuregulin-1 EGF-like domain; assay: small molecules binding NRG1 EGF domain – biochemical, small-molecule microarray, 635 nm fluorescence, primary screen (AID 1081); settings: higher = more signal;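 further: binding of the protein to compounds printed on small-molecule microarray slides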
[8] = FRG1 expression reporter modulators in myotubes – cell-based, C2C12 myotubes, firefly/Renilla luciferase, luminescence, FRG1 inhibition for FSHD, primary screen (AID 1084); settings: FRG1 promoter luciferase, higher = more signal, called active from +8 up or from −8 down
[9] = small molecules captured by biotinylated probe aFST – biochemical, small-molecule microarray, fluorescence 635/667, stem cell growth factor project, primary screen (AID 1086); settings: higher = more signal;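 further: score merges 667 nm fluorescence with signal-to-noise of each printed compound spot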
[10] = binders of probe aHhip on microarray, primary screen, stem cell growth factor project, biochemical, small-molecule microarray, fluorescence 635/667 (AID 1087); settings: higher = more signal;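 further: score merges spot fluorescence at 667nm with spot signal to noise ratio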
[11] = test system: PRMT1 (protein arginine N-methyltransferase 1); assay: small molecules binding arginine methyltransferase PRMT1 – biochemical, small-molecule microarray, 635 nm fluorescence, primary screen (AID 1088); settings: higher = more signal;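 further: binding of Prmt1 protein to compounds spotted on small-molecule microarray slides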
[12] = growth effects on S. cerevisiae YJM789 – YJM789 clinical isolate, OD600, 24 h, basal, primary screen (AID 1089); settings: higher = more signal, called active from +8 up or from −8 down;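 further: growth of clinical yeast isolate S. cerevisiae YJM 789 seeded 1000 cells per well; test concentration not given here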
[13] = S. pombe growth modifiers, basal conditions – strain 972, OD600, 24 h, no modulator, primary screen (AID 1090);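 further: basal condition with compound alone and no growth modifier present; test concentration not given here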; settings: S. pombe 972 growth, higher = more signal, called active from +8 up or from −8 down
[14] = budding yeast growth modifiers under rapamycin – strain BY4716, OD600, 96 h, primary screen (AID 1091); further: test concentration not given here; settings: S. cerevisiae BY4716 + rapamycin, higher = more signal, called active from +8 up or from −8 down
[15] = molecular target: Torsin-1A-interacting protein 2 (Homo sapiens) (UniProt Q8NFQ8); assay: small molecules binding lysate-expressed LULL1 – cell lysate, human LULL1 lysate, 635/667 nm fluorescence, primary screen (AID 1092); settings: small-molecule microarray, hLULL1 lysate binding, 635 nm fluorescence; higher = more signal;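 further: probe is lysate of COS7 cells overexpressing human LULL1; score merges per-feature 667 nm fluorescence with signal-to-noise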
Chain of Torsin-1A-interacting protein 2 (Homo sapiens) (Q8NFQ8 whole entry, looked up): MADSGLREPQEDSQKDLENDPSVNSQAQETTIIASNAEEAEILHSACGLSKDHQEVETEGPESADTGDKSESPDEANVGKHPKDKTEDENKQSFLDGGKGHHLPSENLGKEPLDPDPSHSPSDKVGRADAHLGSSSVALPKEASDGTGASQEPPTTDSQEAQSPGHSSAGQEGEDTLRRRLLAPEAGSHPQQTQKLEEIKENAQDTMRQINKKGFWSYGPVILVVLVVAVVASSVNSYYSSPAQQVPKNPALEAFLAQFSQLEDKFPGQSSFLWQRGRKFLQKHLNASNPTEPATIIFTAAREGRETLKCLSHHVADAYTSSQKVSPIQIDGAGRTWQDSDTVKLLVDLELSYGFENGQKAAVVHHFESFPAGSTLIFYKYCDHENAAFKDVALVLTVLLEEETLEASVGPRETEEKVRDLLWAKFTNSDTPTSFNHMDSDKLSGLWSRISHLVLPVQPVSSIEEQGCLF

[16] = optical density change of DRC41 E. coli – strain DRC41, OD650, 24 h, E. coli filamentation project, primary screen (AID 1093);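 further: MC1000 strain lacking acrAB efflux and sulA so SOS filamentation is blocked; test concentration not given here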; settings: E. coli DRC41 growth, higher = more signal, called active from +8 up or from −8 down
[17] = probe aLefty2 binding to arrayed compounds – biochemical, biotinylated probe, 635/667 nm fluorescence, primary screen (AID 1094); settings: small-molecule microarray, higher = more signal;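 further: score merges spot fluorescence near 667 nm with spot signal-to-noise ratio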
[18] = test system: Noggin (protein binding on small-molecule microarray); assay: small molecules binding Noggin protein – biochemical, 635/667 nm fluorescence, primary screen (AID 1095); settings: 635 nm fluorescence, higher = more signal;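 further: score merges 667 nm feature fluorescence with signal to noise over triplicate slides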
[19] = molecular target: Neurogenic locus notch homolog protein 3 (Homo sapiens) (UniProt Q9UM47); assay: small molecules binding NOTCH3 protein – biochemical, 635/667 nm fluorescence, primary screen (AID 1096); settings: small-molecule microarray, 635 nm fluorescence, higher = more signal
[20] = probe aEGFR binding to arrayed compounds – biochemical, biotinylated probe, 635/667 nm fluorescence, primary screen (AID 1097); settings: small-molecule microarray, higher = more signal;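 further: probe is a biotinylated anti-EGFR antibody binding compounds printed on slides; score combines fluorescence near 667 nm and signal to noise of each spot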

Compound	composite z-score [1]	composite z-score [2]	composite z-score [3]	composite z-score [4]	composite z-score [5]	composite z-score [6]	composite z-score [7]	z-score [8]	composite z-score [9]	composite z-score [10]	composite z-score [11]	z-score [12]	z-score [13]	z-score [14]	composite z-score [15]	z-score [16]	composite z-score [17]	composite z-score [18]	composite z-score [19]	composite z-score [20]
C=CCC(OC(C)=O)[C@@H]1[C@@H](N(Cc2ccc(-c3ccccc3)cc2)C(=O)c2ccc(-c3ccccc3)cc2)c2cc(OCCCO)ccc2N1C(=O)c1ccc(-c2ccccc2)cc1 (stereo not given in full)	0.54	0.054	0.032	-0.0598	-0.0106	-0.333	-0.864	-0.0089 (inactive)	0.214	-0.146	-0.655	-0.611 (inactive)	-0.811 (inactive)	0.131 (inactive)	0.399	1.99 (inactive)	0.0525	-0.846	-0.83	-0.0981
CCN(CC)c1ccc(N2CC=CC34O[C@@H]5C=CCOC(=O)[C@@H]5[C@H]3C(=O)N(C(CO)C(C)C)[C@@H]4C2=O)cc1 (stereo not given in full)	0.277	-0.866	-0.134	-0.241	-0.835	-0.367	-0.805	0.232 (inactive)	-0.609	-0.134	-0.755	1.01 (inactive)	-0.635 (inactive)	1.07 (inactive)	-0.952	1.59 (inactive)	-0.138	-0.544	-1.02	-0.253
[N-]=[N+]=NCc1ccccc1C[C@]1(C(=O)NCc2ccccc2)N=C(c2ccc(OCCCO)cc2)O[C@H]1c1ccccc1	1.45	1.21	0.135	0.17	1.15	0.994	0.97	-2.74 (inactive)	0.407	-0.224	0.544	2.2 (inactive)	2.85 (inactive)	35.5 (active)	2.47	1.85 (inactive)	0.52	-0.577	0.224	0.1
CCCC[C@@H](O)C1=C(C)C[C@H]2C(=O)N(C)C(=O)[C@H]2[C@H]1CO	-0.275	-0.305	-0.12	0.469	0.109	0.11	-0.0165	-0.645 (inactive)	-0.176	-0.318	0.54	-0.219 (inactive)	-1.6 (inactive)	-1.19 (inactive)	1.31	2.68 (inactive)	-0.328	1.09	0.352	-0.21
CC(C)(C)OC(=O)CC[C@@]1(C(=O)NCc2ccccc2)N=C(c2ccc(OCCCO)cc2)O[C@@H]1c1ccccc1CN=[N+]=[N-]	0.492	1.41	0.015	1.18	1.49	1.16	1.15	0.59 (inactive)	1.19	-0.148	1.53	-0.0222 (inactive)	-0.0704 (inactive)	-0.13 (inactive)	2.3	2.64 (inactive)	0.387	0.958	1.14	0.236
COCCCNC(=O)[C@@]1(CCS(=O)(=O)c2ccccc2)N=C(c2ccc(OCCCO)cc2)O[C@H]1c1ccccc1CN=[N+]=[N-]	1.06	0.865	0.331	1.12	1.25	1.01	1.22	-0.891 (inactive)	1.25	0.0515	1.54	-1.61 (inactive)	-1.21 (inactive)	0.468 (inactive)	2.65	2.4 (inactive)	0.568	1.9	1.07	0.242
C=CC[C@]1(C(=O)N2CCCCC2)COC(c2ccc(OCCCO)cc2)=N1	0.892	0.586	-0.153	-1.44	-1.58	1.05	0.796	-2.05 (inactive)	-0.329	-0.251	0.517	-0.485 (inactive)	-5.08 (inactive)	-2.75 (inactive)	2.43	1.16 (inactive)	0.0499	0.452	-0.904	-0.0933
CC(CO)N1C(=O)[C@@H]2C3C(=O)OCCC/C=C\[C@H]3OC23C=CCN(Cc2ccccc2)C(=O)[C@@H]13 (stereo not given in full)	0.418	-0.338	-0.143	-0.486	-0.847	-0.512	0.18	0.227 (inactive)	-0.0745	-0.0239	0.432	-0.537 (inactive)	-2.16 (inactive)	-0.875 (inactive)	-0.0166	2.31 (inactive)	-0.16	-0.545	-0.505	-0.186
CC(C)C(=C=CC[C@@H](O)c1ccc(CO)o1)CCO	-0.416	0.443	0.007	0.768	-0.298	0.632	1.19	0.136 (inactive)	-0.304	0.065	0.821	1.15 (inactive)	-1.09 (inactive)	-0.24 (inactive)	1.28	1.17 (inactive)	-0.237	0.852	0.116	-0.191
NCCCCCCNC(=O)[C@@H]1C[C@@H]2C(=O)N[C@@H](Cc3ccccc3)C(=O)N2[C@@H]1c1ccc(O)cc1	1.38	0.757	-0.0715	-0.113	0.179	1.25	1.33	0.611 (inactive)	0.422	-0.265	0.914	-0.507 (inactive)	-1.11 (inactive)	-0.373 (inactive)	1.36	0.792 (inactive)	0.635	0.561	0.164	-0.063
